High-throughput results deposited in PubChem by several laboratories.
This is a sample that favours compounds with a hit; in the whole collection about 2.9% have one here.
NadD inh = NadD (S. aureus) enzyme inhibition | inhibition, % at 20 µM | 0.78% of 360,000 active | purified NadD enzyme, colorimetric absorbance read-out | AID 602399; in the data active means inhibition above about 26%
B2AR ag = activates human beta-2 adrenergic receptor causing internalization; P07550; Am2.2-beta2AR cells, FAP receptor internalization, flow cytometry; response, % (no concentration beside the values); 0.43% of 340,000 active; AID 504454;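 active means response above a set limit, near 3 SD of response in nonfluorescent compounds, cut at about 42% in these data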
Target sequence (P07550 whole entry, looked up): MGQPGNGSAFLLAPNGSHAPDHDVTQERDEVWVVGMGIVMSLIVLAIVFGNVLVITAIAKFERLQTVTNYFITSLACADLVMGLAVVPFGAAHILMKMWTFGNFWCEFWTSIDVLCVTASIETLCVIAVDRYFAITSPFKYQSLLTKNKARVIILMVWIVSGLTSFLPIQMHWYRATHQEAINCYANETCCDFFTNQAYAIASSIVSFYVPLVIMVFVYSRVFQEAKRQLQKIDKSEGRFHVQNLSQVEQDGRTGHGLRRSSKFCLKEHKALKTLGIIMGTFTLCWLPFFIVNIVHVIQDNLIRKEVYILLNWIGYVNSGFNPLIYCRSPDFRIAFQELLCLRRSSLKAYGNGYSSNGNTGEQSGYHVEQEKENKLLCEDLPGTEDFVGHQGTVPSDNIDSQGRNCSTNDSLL
GRK2 aptamer HTS = blocks RNA aptamer binding to human GRK2; P25098; bead flow cytometry, FAM-aptamer displacement from GRK2; inhibition of aptamer binding, % at 10 µM; 0.59% of 330,000 active;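 active means inhibition of aptamer binding above 40%, roughly 3 SD of noise, on plates passing a quality check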;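 further: median bead fluorescence of bound FAM aptamer so fluorescent compounds give negative values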
Exocytosis inh = blocks lytic granule exocytosis; TALL-104 LAMP-1 surface exposure, flow cytometry; cells stimulated with thapsigargin and PMA; inhibition, % at 10 µM; 0.66% of 360,000 active; AID 651702;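 active means inhibition above about 55%, limit read from the data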
PP1 counter = counter-screen for PP5 inhibitors: inhibitors of human PP1-alpha. P62136. purified PP1alpha, OMFP fluorescence. inhibition, % at 6.7 µM. 0.9% of 320,000 active. AID 2235;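 active means inhibition above the mean inhibition of all tested compounds plus 3 SD, computed separately for each screening campaign, cut at about 15% in these data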
GRK2 inh confirm = human GRK2 inhibition confirmation, cherry pick 1 | shares compounds with GRK2 aptamer HTS | bead-bound GRK2, FAM-aptamer displacement, flow cytometry | aptamer displacement, % at 10 µM | 4% of 2,000 active | AID 504451;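 active means aptamer displacement above 40%, near three times the noise of non-fluorescent compounds, on plates passing quality checks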;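 further: negative values mostly reflect intrinsic compound fluorescence rather than true enhancement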
Aptamer quench SP = quenches fluorescent RNA aptamer, GRK2 hit artifact | shares compounds with GRK2 aptamer HTS | Carboxyfluorescein RNA aptamer on beads, flow cytometry quenching; active compounds read low | fluorescence response (% of DMSO), % at 10 µM | 2,000 tested, under 10 active | AID 504580;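 active means compounds that quench the bead-bound fluorescent RNA probe, cutting fluorescence to under half of the solvent control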;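 further: counterscreen run without GRK2 so only probe quenching by compound is measured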
* = called active by the depositor.

`Cc1[nH]n(-c2ccccc2)c(=O)c1C=Nc1ccc(S(=O)(=O)Nc2nccs2)cc1` gave NadD inh 18.1, B2AR ag 4.2, GRK2 aptamer HTS 2.0, Exocytosis inh -1.6 and PP1 counter -1.5.
`CCCOC(=O)CCCN1C(=O)/C(=C2\SC(=S)N(CCCC(=O)OCCC)C2=O)SC1=S` gave NadD inh 0.2, B2AR ag 8.9, GRK2 aptamer HTS 60.0*, Exocytosis inh 3.4, PP1 counter -4.4, GRK2 inh confirm 36.3 and Aptamer quench SP 100.3.
For O=C(CCc1n[nH]c(=O)[nH]c1=O)N/N=C/c1ccco1 the results were NadD inh 7.2, B2AR ag 4.5, GRK2 aptamer HTS 44.0*, Exocytosis inh 6.2, PP1 counter -2.9, GRK2 inh confirm 25.0 and Aptamer quench SP 96.0.
CC1(C)CC(=O)C2=C(C1)c1c(ccc3ccccc13)NC2c1ccc(OCC(=O)O)cc1 (centres undefined) was read as NadD inh 3.5, B2AR ag -3.0, GRK2 aptamer HTS 78.0*, Exocytosis inh 2.5, PP1 counter -2.0, GRK2 inh confirm -0.1 and Aptamer quench SP 93.8.
Cc1nc([N+](=O)[O-])c(Br)n1CC(=O)c1ccc(Cl)cc1 was read as NadD inh -1.1, B2AR ag 24.6, GRK2 aptamer HTS 1.0, Exocytosis inh 1.7 and PP1 counter 4.2.
Screening CSCC[C@H](NC(=O)Cc1c(C)c2c(cc(C)c3c(C)coc32)oc1=O)C(=O)O returned NadD inh 4.8, B2AR ag 2.3, GRK2 aptamer HTS 97.0*, Exocytosis inh 6.3, GRK2 inh confirm -4.8 and Aptamer quench SP 94.7.
Screening CC(=O)Oc1cccc(N2C(=O)c3cccc4c([N+](=O)[O-])ccc(c34)C2=O)c1 returned NadD inh -2.2, B2AR ag 3.5, GRK2 aptamer HTS 4.0, Exocytosis inh 0.5 and PP1 counter -1.0.
`CC1CCN(S(=O)(=O)c2ccc3c(c2)C(=NO)c2cc(S(=O)(=O)N4CCC(C)CC4)ccc2-3)CC1` gave NadD inh 13.8, B2AR ag 8.8, GRK2 aptamer HTS 1.0, Exocytosis inh 23.8 and PP1 counter 0.1.
CCCOc1ccccc1N1C(=O)CC(N(O)c2ccccc2)C1=O (centres undefined) was read as NadD inh -0.2, B2AR ag 7.4, GRK2 aptamer HTS 49.0*, Exocytosis inh -1.7, PP1 counter 0.9, GRK2 inh confirm 1.3 and Aptamer quench SP 124.5.
`CCN(C(=O)COC(=O)c1ccc2ccccc2n1)c1c(N)n(Cc2ccccc2)c(=O)[nH]c1=O` gave NadD inh 5.6, B2AR ag -5.4 and Exocytosis inh 0.5.
`O=C1NCCN(Cc2ccc(-c3ccccc3)cc2)C1CC(=O)N1CCN(CCO)CC1` (centres undefined) gave NadD inh 3.9, B2AR ag -1.3, GRK2 aptamer HTS 100.0*, Exocytosis inh -2.9, PP1 counter -0.4, GRK2 inh confirm 0.1 and Aptamer quench SP 81.5.
For CC(=O)c1cccc(NC(=O)c2cnn(-c3ccccc3)c2C)c1 the results were NadD inh 1.0, B2AR ag 2.1, GRK2 aptamer HTS 0.0, Exocytosis inh -6.5, PP1 counter -1.1, GRK2 inh confirm 5.6 and Aptamer quench SP 97.0.
Screening COc1ccc(C(=O)NNC(=O)CSc2nc3c([nH]2)c(=O)n(C)c(=O)n3C)cc1 returned NadD inh 0.6, B2AR ag -5.3, GRK2 aptamer HTS 100.0*, Exocytosis inh 1.2, PP1 counter -0.9, GRK2 inh confirm 1.9 and Aptamer quench SP 96.8.
CCOC(=O)c1c(-c2cccs2)csc1NC(=O)CSc1ncn[nH]1 was read as NadD inh 3.2, B2AR ag 6.9, GRK2 aptamer HTS 90.0*, Exocytosis inh 0.8, PP1 counter -3.3, GRK2 inh confirm 0.3 and Aptamer quench SP 100.2.
Cc1c(NC(=O)NC(C)N2C(=O)C3C4C=CC(C4)C3C2=O)c(=O)n(-c2ccccc2)n1C (centres undefined) was read as NadD inh 0.2, B2AR ag 2.6, GRK2 aptamer HTS 81.0*, Exocytosis inh 3.6, PP1 counter -1.6, GRK2 inh confirm 2.5 and Aptamer quench SP 100.8.
`CC(=O)NC(c1ccccc1)c1nc(-c2cccs2)cs1` (centres undefined) gave NadD inh 0.0 and Exocytosis inh -8.5.
Screening O=C(C1CCCN(S(=O)(=O)c2cccc3nsnc23)C1)N1CC=C(c2ccccc2)CC1 (centres undefined) returned NadD inh 9.5, B2AR ag 4.2, GRK2 aptamer HTS 1.0, Exocytosis inh 0.3, PP1 counter 10.4, GRK2 inh confirm -7.2 and Aptamer quench SP 102.4.
For C/C=C(\C)C(=O)NCCN1C2=NC[C@@H](C)N2C[C@H]1Cc1ccc(O)cc1 the results were NadD inh 4.9, B2AR ag 4.9, GRK2 aptamer HTS 68.0*, Exocytosis inh 9.8, PP1 counter 3.1, GRK2 inh confirm -3.2 and Aptamer quench SP 98.9.
Screening Cc1cc(OCC(=O)Nc2ccc(CN3CCOCC3)cc2)c2c(C)c(C)c(=O)oc2c1 returned NadD inh -5.0, B2AR ag 1.0, GRK2 aptamer HTS 1.0, Exocytosis inh 1.1 and PP1 counter 4.8.
Cn1c(SCC(=O)Nc2ccc(NC(=O)c3ccccc3)cc2)nnc1-c1ccncc1 was read as NadD inh -3.6, B2AR ag -4.3, GRK2 aptamer HTS 62.0*, Exocytosis inh 7.1, PP1 counter 1.7, GRK2 inh confirm -1.6 and Aptamer quench SP 98.7.
Screening CCOC(=O)C1=C(C)N=c2s/c(=C\c3ccc(OCC(=O)O)cc3)c(=O)n2C1c1ccc(Cl)cc1 (centres undefined) returned NadD inh 16.3, B2AR ag 5.5, GRK2 aptamer HTS 2.0 and Exocytosis inh -2.6.
`COC(=O)c1ccc(-n2c(CCC(=O)O)ccc2-c2ccccc2)cc1` gave NadD inh -0.7, B2AR ag 5.0, GRK2 aptamer HTS 0.0, Exocytosis inh 1.0 and PP1 counter 0.3.
`CCOC(=O)N/N=C\c1ccc(-c2cc(Cl)ccc2Cl)o1` gave NadD inh -3.4, B2AR ag -0.4, GRK2 aptamer HTS 1.0, Exocytosis inh 0.5 and PP1 counter -1.2.
Cc1ccc(C(=O)Cc2cc3ccccc3oc2=O)c(C)c1 was read as NadD inh -8.7, B2AR ag -4.3, GRK2 aptamer HTS 2.0, Exocytosis inh -7.2 and PP1 counter -2.9.
COc1ccc(CCNC(=O)CN(C)S(=O)(=O)c2ccc(OC)cc2)cc1 was read as NadD inh -6.4, B2AR ag -4.1, GRK2 aptamer HTS 60.0*, Exocytosis inh -10.4, PP1 counter -1.9, GRK2 inh confirm 8.2 and Aptamer quench SP 99.0.
COCCCNC(=O)c1ccc(N2CCCC2)c(NS(=O)(=O)c2ccc(C)cc2)c1 was read as NadD inh -7.0, B2AR ag 3.6, GRK2 aptamer HTS 4.0, Exocytosis inh -1.7 and PP1 counter 0.5.
Screening CCCN1CCN(C(=S)Nc2ccc([N+](=O)[O-])cc2)CC1 returned NadD inh 0.6, B2AR ag 1.9, GRK2 aptamer HTS 1.0, Exocytosis inh -0.1 and PP1 counter 3.4.
